# Results filed as inconclusive are left out. The source made the active and inactive calls. Unless noted, the call rests on the fitted dose curve; in most records, active means well fitted curve in the direction sought with a large enough effect; inconclusive means small, poorly fitted or top-dose-only effect, or another doubt; inactive means no such curve, though single readings can be large; an effect the other way counts as inactive or inconclusive.
# Key:
# [1] = AP1 Signaling Pathway (AID 357; active means well fitted curve in either direction with a large enough effect, not every such curve was filed as active;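 further: ME-180 reporter cells stimulated with EGF at its EC50 level; on the % scale 0 is the no-effect control and ±100 the full control effect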); details: ME-180 AP-1-bla reporter, EGF-induced, beta-lactamase ratio, 5 h; at 7.69 µM (top of the series) unless noted
# Outline: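 Titration-series screen for positive or negative modulators of EC50 EGF-induced signaling in ME-180 cells carrying an AP-1-driven beta-lactamase reporter. After 5 hours at 37 degrees Celsius, CCF4 460nm/530nm emission ratio gave %Activity; AC50 values derived.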
# [2] = biological target: Cytochrome P450 1A2 (Homo sapiens) (UniProt P05177); test: p450-cyp1a2 (AID 410; calls by dose curve;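 further: -100% = full effect of reference inhibitor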)
# Chain of Cytochrome P450 1A2 (Homo sapiens) (P05177 whole entry, looked up): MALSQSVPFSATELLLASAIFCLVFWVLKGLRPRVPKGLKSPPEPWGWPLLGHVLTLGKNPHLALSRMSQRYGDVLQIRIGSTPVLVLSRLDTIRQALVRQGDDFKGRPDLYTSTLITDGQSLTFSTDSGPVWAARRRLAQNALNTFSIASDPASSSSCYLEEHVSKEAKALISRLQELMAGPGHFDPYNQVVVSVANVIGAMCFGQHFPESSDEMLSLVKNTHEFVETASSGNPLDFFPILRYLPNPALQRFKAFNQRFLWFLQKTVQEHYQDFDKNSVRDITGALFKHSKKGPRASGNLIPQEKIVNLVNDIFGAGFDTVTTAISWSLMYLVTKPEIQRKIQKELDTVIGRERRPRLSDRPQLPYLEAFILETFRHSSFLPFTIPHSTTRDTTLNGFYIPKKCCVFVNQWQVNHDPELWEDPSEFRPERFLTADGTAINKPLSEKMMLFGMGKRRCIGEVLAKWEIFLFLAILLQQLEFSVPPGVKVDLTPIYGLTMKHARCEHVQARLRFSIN
# Outline: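 Human CYP1A2 (20nM) demethylated Luciferin-ME at its Km (100uM) in 100mM KPO4. After 10 min compound preincubation, NADPH regeneration ran the reaction 60 min at room temperature. Luciferin was read by luminescence, normalized to 57 uM furafylline.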
# [3] = NFAT Signaling Pathway (AID 444; active means well fitted curve in either direction with a large enough effect, not every such curve was filed as active;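 further: carbachol stimulus at about its EC50 of 1 µM final; on the % scale 0 is the no-effect control and ±100 the full control effect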); details: Jurkat NFAT-bla M1, carbachol, beta-lactamase ratio, 5 h; at 7.69 µM (top of the series) unless noted
# Outline: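 Jurkat cells with NFAT-driven β-lactamase reporter and co-expressed M1 receptor, stimulated with carbachol (final 1 uM, ~EC50), compound titration, 5 h at 37 °C. CCF4 loaded 1 h at RT; 460/530 nm ratio gave %activity and AC50.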
# [4] = Stat Signaling Pathway (AID 446; active means well fitted curve in either direction with a large enough effect, not every such curve was filed as active;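 further: ME-180 cervical cancer cells given 40 pM IL-6 alongside compound; SIE-controlled beta-lactamase reporter measured as 460/530 nm FRET emission ratio; on the % scale 0 is the no-effect control and ±100 the full control effect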); details: ME-180 (cervical carcinoma) SIE beta-lactamase reporter, IL-6 stimulated, 5 h; at 7.69 µM (top of the series) unless noted
# Outline: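 IL-6/STAT signaling read in ME-180 cells via an SIE beta-lactamase reporter. Stimulus was 40 pM IL-6 (its AC50) for 5 hrs, so both activation and inhibition register.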
# [5] = biological target: Glucocorticoid receptor (Homo sapiens) (UniProt P04150); test: GR-EFC Redistribution (AID 451; calls by dose curve; further: potency means the concentration at half of the fitted maximal effect); details: CHO-K1 GR-EFC translocation, beta-gal luminescence, 2 h
# Chain of Glucocorticoid receptor (Homo sapiens) (P04150 whole entry, looked up, the tested form may be a part): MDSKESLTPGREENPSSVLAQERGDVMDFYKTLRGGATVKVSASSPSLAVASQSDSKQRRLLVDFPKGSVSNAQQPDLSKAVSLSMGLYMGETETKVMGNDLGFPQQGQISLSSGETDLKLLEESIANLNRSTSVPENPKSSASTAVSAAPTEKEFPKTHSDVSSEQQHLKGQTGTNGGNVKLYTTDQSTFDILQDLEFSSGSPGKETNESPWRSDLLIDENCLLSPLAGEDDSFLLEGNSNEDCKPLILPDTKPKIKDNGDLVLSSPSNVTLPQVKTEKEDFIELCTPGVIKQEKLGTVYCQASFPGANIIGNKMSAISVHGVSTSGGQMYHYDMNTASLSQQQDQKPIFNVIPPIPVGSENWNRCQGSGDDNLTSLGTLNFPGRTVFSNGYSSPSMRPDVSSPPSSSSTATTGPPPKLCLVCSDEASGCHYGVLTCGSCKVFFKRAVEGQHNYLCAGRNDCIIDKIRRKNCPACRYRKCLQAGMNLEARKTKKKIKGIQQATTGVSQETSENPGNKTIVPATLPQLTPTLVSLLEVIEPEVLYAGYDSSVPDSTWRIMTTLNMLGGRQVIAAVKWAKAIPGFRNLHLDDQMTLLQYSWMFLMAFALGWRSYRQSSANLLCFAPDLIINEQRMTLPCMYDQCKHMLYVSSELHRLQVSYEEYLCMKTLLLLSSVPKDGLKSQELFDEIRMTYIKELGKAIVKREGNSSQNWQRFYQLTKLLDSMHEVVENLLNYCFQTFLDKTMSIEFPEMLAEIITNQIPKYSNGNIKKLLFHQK
# Outline: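 CHO-K1 cells expressing nuclear EA and GR-ED fragments of b-gal; compounds titrated up to 46 uM final, 2 h at 37 C. GR nuclear translocation read as complemented b-gal luminescence after 1 h RT detection.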
# [6] = biological target: 3',5'-cyclic-AMP phosphodiesterase 4B (Homo sapiens) (UniProt Q07343); test: qHTS Assay for Inhibitors of PDE-IV (AID 607; active means well fitted activation curve with a large enough effect in the main read-out, with a control signal flat, not every such curve was filed as active; further: % of control where 0% means no effect)
# Chain of 3',5'-cyclic-AMP phosphodiesterase 4B (Homo sapiens) (Q07343 whole entry, looked up): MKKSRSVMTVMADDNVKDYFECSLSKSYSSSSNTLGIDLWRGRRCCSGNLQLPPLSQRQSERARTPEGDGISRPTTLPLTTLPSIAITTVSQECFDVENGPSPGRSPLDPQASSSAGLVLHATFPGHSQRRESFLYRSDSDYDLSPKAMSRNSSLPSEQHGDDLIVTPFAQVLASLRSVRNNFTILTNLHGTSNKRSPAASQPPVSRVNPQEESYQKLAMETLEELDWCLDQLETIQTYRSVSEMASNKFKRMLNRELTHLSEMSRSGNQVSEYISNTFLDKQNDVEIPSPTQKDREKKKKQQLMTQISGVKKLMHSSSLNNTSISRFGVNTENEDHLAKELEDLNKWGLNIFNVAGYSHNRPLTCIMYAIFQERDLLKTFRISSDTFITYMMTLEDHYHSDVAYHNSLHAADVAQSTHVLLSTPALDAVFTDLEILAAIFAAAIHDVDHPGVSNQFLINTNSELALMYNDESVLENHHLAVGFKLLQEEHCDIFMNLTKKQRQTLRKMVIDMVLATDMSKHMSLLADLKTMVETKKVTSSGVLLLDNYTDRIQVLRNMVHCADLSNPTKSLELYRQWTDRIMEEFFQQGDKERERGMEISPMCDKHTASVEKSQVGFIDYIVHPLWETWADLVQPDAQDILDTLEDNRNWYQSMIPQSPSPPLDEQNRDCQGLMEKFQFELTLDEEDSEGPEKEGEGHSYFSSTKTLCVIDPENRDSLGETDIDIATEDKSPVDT
# Outline: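 Live HEK293 cells with a modified cyclic nucleotide-gated (CNG) channel report intracellular cAMP via membrane-potential dye fluorescence (ex 535/em 590 nm). Endogenous PDE-IV was targeted. Compounds were tested at up to 22.9 uM final; RO 20-1724 100 uM served as control.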
# [7] = biological target: Cytochrome P450 3A4 (Homo sapiens) (UniProt P08684); test: qHTS Assay for Inhibitors and Substrates of Cytochrome P450 3A4 (AID 884); further: on the % scale 0 is the no-effect control and ±100 the full control effect; nearly all actives have a fitted effect of over 50% in size
# Chain of Cytochrome P450 3A4 (Homo sapiens) (P08684 whole entry, looked up): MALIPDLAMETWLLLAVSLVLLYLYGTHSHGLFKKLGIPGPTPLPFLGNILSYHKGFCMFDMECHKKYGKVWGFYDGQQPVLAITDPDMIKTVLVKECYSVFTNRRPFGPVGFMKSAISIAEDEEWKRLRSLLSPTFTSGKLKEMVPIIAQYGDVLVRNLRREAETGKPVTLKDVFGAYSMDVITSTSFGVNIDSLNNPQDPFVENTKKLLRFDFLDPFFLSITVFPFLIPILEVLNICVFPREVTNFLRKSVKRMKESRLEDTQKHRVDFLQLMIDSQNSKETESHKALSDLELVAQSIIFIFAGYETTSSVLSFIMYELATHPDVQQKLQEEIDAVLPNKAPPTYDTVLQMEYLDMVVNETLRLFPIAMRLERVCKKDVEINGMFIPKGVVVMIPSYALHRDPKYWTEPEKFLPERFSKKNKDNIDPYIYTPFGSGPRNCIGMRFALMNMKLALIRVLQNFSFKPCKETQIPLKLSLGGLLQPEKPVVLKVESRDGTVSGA
# Outline: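 20 nM human CYP3A4 with 25 uM Luciferin-PPXE (at KM) in 200 mM KPO4, preincubated 10 min with compound; NADPH regeneration started a 60 min RT reaction. Luciferin detected by luminescence, normalized to 57 uM ketoconazole as full inhibition.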
# [8] = qHTS Assay for Lipid Storage Modulators (AID 1519; calls by dose curve); details: Drosophila S3 cells, BODIPY lipid droplet/cell ratio, laser cytometry, cells loaded with oleic acid
# Outline: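 Cells seeded at 5,000 per well were treated with compounds over a concentration series and loaded with oleic acid (400 uM, as added). Lipid droplet fluorescence (488 nm excitation, 500-530 nm channel) was read by laser-scanning cytometry and normalized to 20 uM Triacsin C.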
# [9] = Primary qHTS for small molecule stabilizers of the endoplasmic reticulum resident proteome: Secreted ER Calcium Modulated Protein (SERCaMP) assay (AID 1508630); further: on the % scale 0 is the no-effect control and ±100 the full control effect
# Outline: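 GLuc-SERCaMP-expressing SH-SY5Y cells, pretreated 16 h with compound, are challenged with thapsigargin to empty ER calcium stores; after 4 h, coelenterazine is added directly to the medium and luminescence is imaged.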
# [10] = Primary qHTS for inhibitors of nuclear receptor binding SET domain protein 2 (NSD2) in an isogenic RCH-ACV NSD2 p.E1099K mutant (9B) (AID 1645876); further: nearly all actives have a fitted effect of over 70% in size; further: potency means the concentration at half of the fitted maximal effect
# [11] = biological target: Glutathione peroxidase 1 (Homo sapiens) (UniProt P07203); test: Primary qHTS Assay for Inhibitors of Recombinant Selenoprotein Glutathione Peroxidase 1 (GPX1) (AID 1845191); further: nearly all actives have a fitted effect of over 65% in size
# Chain of Glutathione peroxidase 1 (Homo sapiens) (P07203 whole entry, looked up): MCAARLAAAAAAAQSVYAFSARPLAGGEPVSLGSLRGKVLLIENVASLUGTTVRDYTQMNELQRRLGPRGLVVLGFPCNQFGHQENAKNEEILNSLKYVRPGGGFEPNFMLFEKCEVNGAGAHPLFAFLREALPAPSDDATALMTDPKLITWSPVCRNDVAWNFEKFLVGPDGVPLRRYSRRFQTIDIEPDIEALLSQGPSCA
# Outline: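 GR-coupled assay: compounds preincubated 30 min at room temperature with GPX1, then reaction started with CHP; final 10 nM GPX1, 1 mM GSH, 0.5 mM CHP, 0.5 mM NADPH, 100 nM GR, 0.01% BSA, pH 7.5 Tris buffer. NADPH fluorescence (340/450 nm) read at 0 and 15 min.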
# [12] = qHTS drug screen for cell cycle checkpoint inhibitors in PARPi-resistant BRCA-mutant ovarian cancer cell lines. (AID 1963452; calls by dose curve); details: PEO1/OlaR viability, CellTiter-Glo luminescence, 96 h, stronger effect = lower value
# Outline: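 PEO1, PEO4 and PEO1/OlaR ovarian cancer cells, 600 per well, exposed 96 h at 37C to a dilution series. Viability read by CellTiter-Glo luminescence, normalized to DMSO and empty wells; activity summarized as Z-AUC.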
# [13] = Primary qHTS for inhibitors of nuclear receptor binding SET domain protein 2 (NSD2) in an RCH-ACV wild type WT cells (2C) (AID 1645877); further: nearly all actives have a fitted effect of over 70% in size; further: potency means the concentration at half of the fitted maximal effect
# [14] = biological target: Phospholipid hydroperoxide glutathione peroxidase GPX4 (Homo sapiens) (UniProt P36969); test: Primary qHTS Assay for Inhibitors of Recombinant Selenoprotein Glutathione Peroxidase 4 (GPX4) (AID 1845192); details: outcome: dose series up to 50 µM unless noted; further: on the % scale 0 is the no-effect control and ±100 the full control effect; nearly all actives have a fitted effect of over 65% in size
# Chain of Phospholipid hydroperoxide glutathione peroxidase GPX4 (Homo sapiens) (P36969 whole entry, looked up): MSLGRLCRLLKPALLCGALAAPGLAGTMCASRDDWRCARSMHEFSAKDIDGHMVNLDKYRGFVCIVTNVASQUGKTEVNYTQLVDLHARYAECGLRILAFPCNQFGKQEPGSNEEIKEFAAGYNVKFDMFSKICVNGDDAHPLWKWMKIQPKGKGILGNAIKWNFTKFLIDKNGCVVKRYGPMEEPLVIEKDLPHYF
# Outline: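 GR-coupled assay: recombinant GPX4 preincubated 30 min with compound at room temperature; final 200 nM GPX4, 1 mM GSH, 0.5 mM cumene hydroperoxide, 0.5 mM NADPH, 100 nM GR, 0.01% BSA, pH 7.5 Tris. NADPH fluorescence (340/450 nm) read at 0 and 15 min.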
# [15] = measured here: PEO1 parental Z-AUC
smiles,measurement,setting,value
N#Cc1cccc(NC(=O)N2CCC3(CC2)CCN(C(=O)c2ccco2)CC3)c1,"activity change, negative = inhibition",[1],-7.83% (inactive)
same,Potency,[2],inactive
same,"activity change, negative = inhibition",[3],-8.92% (inactive)
same,"activity, negative = inhibition",[4],4.51% (inactive)
same,Potency,[5],> 46 µM (inactive)
same,Potency,[6],inactive
same,Potency,[7],inactive
same,"activity change, negative = inhibition",[8]; at 57.5 µM (top of the series),6.33% (inactive)
same,max response,[8]; measured here: cell count channel max response,10.3%
same,max response,[8]; measured here: lipid channel max response,18.9%
same,Potency,[9],inactive
COc1ccc2c(c1)C(c1ccc(F)cc1)=C(CN1CCCC1)CO2,Potency,[10],inactive
same,Potency,[11],inactive
same,Z-AUC,[12],-0.385 (inactive)
same,Z-AUC,[12]; [15],0.0924
same,Z-AUC,[12]; measured here: PEO4 Z-AUC,0.0293
O=C(O)CNC(=O)c1nc(Cl)c2ccccc2c1O,Potency,[10],inactive
same,Potency,[13],inactive
same,Potency,[11],inactive
same,Z-AUC,[12],-0.321 (inactive)
same,Z-AUC,[12]; [15],-0.207
same,Z-AUC,[12]; measured here: PEO4 Z-AUC,-0.202
COc1cc2c(Oc3ccc4[nH]c(C)cc4c3F)ccnc2cc1OCC1(N)CC1,Potency,[10],5.9 µM (active)
same,Potency,[11],inactive
same,Potency,[14],inactive
same,Z-AUC,[12],0.184 (inactive)
same,Z-AUC,[12]; [15],0.236
same,Z-AUC,[12]; measured here: PEO4 Z-AUC,0.196
CC(C)(O)CNc1ncc(-c2ccnc(Nc3ccncc3)n2)c(CC2CC2)n1,Potency,[10],4.17 µM (active)
same,Potency,[13],3.72 µM (active)
same,Potency,[11],inactive
same,Potency,[14],inactive
same,Z-AUC,[12],-0.109 (inactive)
same,Z-AUC,[12]; [15],-0.212
same,Z-AUC,[12]; measured here: PEO4 Z-AUC,0.228
O=C(O)c1ccccc1-c1ccc(/C=c2\sc3nc4cc(Br)cnc4n3c2=O)o1,Potency,[10],inactive
same,Potency,[13],inactive
same,Potency,[11],inactive
same,Z-AUC,[12],-0.492 (inactive)
same,Z-AUC,[12]; [15],-0.865
same,Z-AUC,[12]; measured here: PEO4 Z-AUC,-0.895
Cc1ccc(NS(=O)(=O)c2ccc3c(c2)C2C=CCC2C(c2ccc(C(=O)O)cc2)N3)cc1C (configuration not stated),Potency,[10],inactive
same,Potency,[13],inactive
same,Potency,[11],inactive
same,Z-AUC,[12],-0.665 (inactive)
same,Z-AUC,[12]; [15],-0.264
same,Z-AUC,[12]; measured here: PEO4 Z-AUC,-0.866

# From PubChem BioAssay (NCATS)
